# Measurements taken from PubChem BioAssay (NCATS).
# Records with an inconclusive call do not appear. Entries that show only a call come without a potency. A number with no mark means an inactive call. The source made the active and inactive calls. Calls come from the whole dose curve.
# Assay: Primary qHTS for inhibitors of SARS-S pseudo-typed particle cell entry (AID 1479145); note: nearly all actives have a fitted effect of over 45% in size
# Details: SARS-S pseudotyped particle cell entry, luciferase reporter; series mostly up to 57.1 µM
# Potency is the fitted concentration of half-maximal effect.
SMILES,Potency,"activity change, negative = inhibition"
Cc1noc(NS(=O)(=O)c2ccc(N)cc2)c1C,inactive,–
COc1ccc(C2CNC(=O)C2)cc1OC1CCCC1 (stereo not drawn),inactive,–
CCC1=C(C)CN(C(=O)NCCc2ccc(S(=O)(=O)NC(=O)NC3CCC(C)CC3)cc2)C1=O (stereo not drawn),inactive,–
CCOc1ccc(NC(=O)CC(C)O)cc1 (stereo not drawn),inactive,–
CC(C)Cn1cnc2c(N)nc3ccccc3c21,inactive,–
COc1ccc(NS(=O)(=O)c2ccc(N)cc2)nn1,inactive,–
CNC[C@H](O)[C@@H](O)[C@H](O)[C@H](O)CO,inactive,–
O=C(O)Cc1sc(-c2ccccc2)nc1-c1ccc(Cl)cc1,inactive,–
Nc1nc(/C(=C/CC(=O)O)C(=O)N[C@@H]2C(=O)N3C(C(=O)O)=CCS[C@H]23)cs1,inactive,–
NCCS(=O)(=O)O,inactive,–
O=C(O)/C=C(\CC(=O)O)C(=O)O,inactive,–
CC(=O)O[C@@H]1CC2C3CCc4cc(OC(=O)c5ccccc5)ccc4C3CCC2(C)[C@H]1OC(C)=O (stereo partly drawn),inactive,–
CCCCCCCC/C=C/C(=O)O,inactive,–
O=C(O)c1ccccc1Nc1cccc(C(F)(F)F)c1,inactive,–
C[C@](N)(Cc1ccc(O)cc1)C(=O)O,–,-0.396% [at 5.34 µM]
CNNCc1ccc(C(=O)NC(C)C)cc1,inactive,–
NC(=O)c1ccccc1O,inactive,–
CCCCCCCCCCCCCCCCCCO,inactive,–
O=C(O)c1cc(N=Nc2ccc(O)c(C(=O)O)c2)ccc1O,inactive,–

SMILES,Potency,"activity change, negative = inhibition"
O=C(O)COc1nn(Cc2ccccc2)c2ccccc12,inactive,–
CCCC(=O)O[C@]1(C(=O)COC(=O)CC)CC[C@H]2[C@@H]3CCC4=CC(=O)CC[C@]4(C)[C@H]3[C@@H](O)C[C@@]21C,inactive,–
CC(C)Cc1ccc(C(C)C(=O)O)cc1 (stereo not drawn),inactive,–
CCC1(C)CC(=O)NC1=O (stereo not drawn),inactive,–
Nc1nc2[nH]cc(CCc3ccc(C(=O)N[C@@H](CCC(=O)O)C(=O)O)cc3)c2c(=O)[nH]1,inactive,–
O=C(O)Cc1cccc(-c2cc(CCCCCCc3ccc(O[C@H]4O[C@H](CO)[C@@H](O)[C@H](O)[C@@H]4O)c(-c4cccc(CC(=O)O)c4)c3)ccc2O[C@H]2O[C@H](CO)[C@@H](O)[C@H](O)[C@@H]2O)c1,–,-22.9% [at 0.573 µM]
Clc1ccc2nsnc2c1NC1=NCCN1,inactive,–
C=CCc1ccc(O)c(OC)c1,inactive,–
O=c1cc(O)c(Cl)c[nH]1,inactive,–
CC(C(=O)O)c1ccc(/C=C2\CCCCC2=O)cc1 (stereo not drawn),inactive,–
CCCCC(CC)COC(=O)c1ccccc1O (stereo not drawn),inactive,–
CN[C@@H]1[C@@H](O)[C@@H](O[C@@H]2[C@H](O)[C@H](O[C@H]3OC(CN)=CC[C@H]3N)[C@@H](N)C[C@H]2N)OCC1(C)O (stereo partly drawn),inactive,–
COC(=O)C1=C(C)NC(C)=C(C(=O)OCCc2ccc(N3CCN(C(c4ccccc4)c4ccccc4)CC3)cc2)C1c1cccc([N+](=O)[O-])c1 (stereo not drawn),inactive,–
CO[C@@]1(NC(=O)C2SC(=C(C(N)=O)C(=O)O)S2)C(=O)N2C(C(=O)O)=C(CSc3nnnn3C)CS[C@@H]21 (stereo partly drawn),inactive,–
c1ccc2sc(SSc3nc4ccccc4s3)nc2c1,inactive,–
CN1C(=O)OC(C)(C)C1=O,inactive,–
CCCCCCCCCCCCCCCCOP(=O)([O-])OCC[N+](C)(C)C,14.1 µM (active),–
COc1ccc2cc1Oc1cc3c(cc1OC)CC[N+](C)(C)[C@H]3Cc1ccc(cc1)Oc1c(OC)c(OC)cc3c1[C@@H](C2)[N+](C)(C)CC3,inactive,–
COC(=O)c1cc(Cl)ccc1NS(=O)(=O)C(F)(F)F,inactive,–
